# Measurements taken from the supplement of paper PMC6555819.
# Tests used:
# Experiment in all cases: PBM binding z-score (relative to random genomic background probes); higher = stronger binding; sequences stand for … in GC…GCGATTGACAGCGTAGAATGAAGG
# [1] = tested on: FXR:RXRa (NR concentration 270 nM, RXRa partner concentration 90 nM)
# Method in brief: (§1)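 Regression normalization was applied to scanned fluorescence from custom Agilent 4×180K protein-binding microarrays. Before scanning, arrays were incubated 1 h with ligand-free nuclear receptor dimers, and binding was detected with antibodies against each partner (one per run). Binding z-scores use the random background probes as reference.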
# [2] = tested on: LXRa:RXRa (NR concentration 270 nM, RXRa partner concentration 90 nM)
# Method in brief: as §1
# [3] = tested on: LXRa homodimer (NR concentration 270 nM)
# Method in brief: as §1
# [4] = tested on: LXRb:RXRa (NR concentration 270 nM, RXRa partner concentration 90 nM)
# Method in brief: as §1
# [5] = tested on: LXRb homodimer (NR concentration 270 nM)
# Method in brief: as §1
# [6] = tested on: PPARa:RXRa (NR concentration 270 nM, RXRa partner concentration 90 nM)
# Method in brief: as §1
# [7] = tested on: PPARg:RXRa (NR concentration 180 nM, RXRa partner concentration 90 nM)
# Method in brief: as §1
# [8] = tested on: PPARg:RXRa 270nM:90nM, anti-RXR (NR concentration 270 nM, RXRa partner concentration 90 nM)
# Method in brief: as §1
# [9] = tested on: PPARg:RXRa 30nM:10nM, anti-RXR (NR concentration 30 nM, RXRa partner concentration 10 nM)
# Method in brief: as §1
# [10] = tested on: PPARg:RXRa 90nM:30nM, anti-RXR (NR concentration 90 nM, RXRa partner concentration 30 nM)
# Method in brief: as §1
# [11] = tested on: PPARg:RXRa DBDmut IVT, anti-RXR (DBD mutation: RXRa K156A/R161A, NR concentration 270 nM, RXRa partner concentration 90 nM)
# Method in brief: as §1
# [12] = tested on: PPARg:RXRa IVT, anti-PPARg (NR concentration 270 nM, RXRa partner concentration 90 nM)
# Method in brief: as §1
# [13] = tested on: PPARg DBDmut:RXRa IVT, anti-PPARg (DBD mutation: PPARg1 K132A/R137A, NR concentration 270 nM, RXRa partner concentration 90 nM)
# Method in brief: as §1
# [14] = tested on: PPARg DBDmut IVT, anti-PPARg (DBD mutation: PPARg1 K132A/R137A, NR concentration 270 nM)
# Method in brief: as §1
# [15] = tested on: PPARg homodimer (NR concentration 180 nM)
# Method in brief: as §1
# [16] = tested on: PXR:RXRa (NR concentration 270 nM, RXRa partner concentration 90 nM)
# Method in brief: as §1
# [17] = tested on: PXR homodimer (NR concentration 270 nM)
# Method in brief: as §1
# [18] = tested on: RARa:RXR (NR concentration 270 nM, RXRa partner concentration 90 nM)
# Method in brief: as §1
# [19] = tested on: RARa homodimer (NR concentration 270 nM)
# Method in brief: as §1
# [20] = tested on: RARb:RXRa (NR concentration 270 nM, RXRa partner concentration 90 nM)
# Method in brief: as §1
Sequence,PBM binding z-score [1],PBM binding z-score [2],PBM binding z-score [3],PBM binding z-score [4],PBM binding z-score [5],PBM binding z-score [6],PBM binding z-score [7],PBM binding z-score [8],PBM binding z-score [9],PBM binding z-score [10],PBM binding z-score [11],PBM binding z-score [12],PBM binding z-score [13],PBM binding z-score [14],PBM binding z-score [15],PBM binding z-score [16],PBM binding z-score [17],PBM binding z-score [18],PBM binding z-score [19],PBM binding z-score [20]
CCTAGTTGGTCTAGGTCACACACGCTATAGGTAC,1.54,1.66,1.3,1.68,0.465,2.18,1.42,1.53,0.318,0.958,2.17,3.05,0.258,0.48,2.14,1.4,0.764,2.1,1.82,2.63
AGCTCTAGGTAACAAGTTCAGTGAAAGAGAGGAC,0.5,0.614,0.194,0.684,0.134,1.53,1.33,1.92,0.448,1.34,3.82,2.13,0.734,0.272,0.839,1.63,1.98,0.544,0.529,1.64
ACTAGCAGGCCAAGTTTGGGTCACTGAAACAAAG,0.428,0.0569,-0.409,0.671,-0.515,1.52,0.0239,0.587,-0.227,-0.112,0.913,1.45,-0.659,-0.796,0.506,0.641,-0.0145,1.25,-0.321,2
ACAGCCAGGTGAGTGAAGGTAACTCAGCTGGACG,0.0409,-0.362,-0.936,-0.925,-1.03,-0.248,0.164,-0.463,-0.822,-0.5,0.411,0.424,-0.718,-0.566,-0.774,-0.607,-0.722,-0.11,-0.431,0.179
TCCAGCAGGCCAGAGGGTCACTCAAGAGGTACGG,0.97,1.16,-0.45,1.18,-1.14,2.23,0.983,1.87,1.59,1.79,0.933,0.217,-0.437,-1.27,0.577,1.45,-0.376,2.3,-0.207,2.2
CGAACGAGGGCATGAGTTAATAGCAAATGCCGAT,0.396,0.206,-0.633,0.117,-0.921,1.49,1.64,1.98,0.666,1.58,2.98,2.1,-0.0604,0.0299,-0.39,0.548,0.0291,0.254,-0.352,1.89
TCTCGGAGTACACGAAAGGTCAGAGCTCGACATC,2.31,3.69,2.03,3.2,-0.426,3.55,1.78,3.53,2.52,3.11,1.42,1.77,0.689,0.21,1.29,4,-0.3,4.04,-0.148,3.79
CGACCAAGGTGAACAAGGTCGTTGATTACTATTC,1.09,1.16,-0.248,1.83,-0.531,2.54,1.27,1.29,-0.0265,0.643,1.95,2.6,-0.104,-0.33,0.615,2.45,1.03,1.99,0.125,2.22
ATCGAAACGTCGAAGGTGAGTATACCCACCCGAA,-0.17,-0.352,-0.345,-0.738,-0.334,-0.193,0.676,-0.0479,0.0501,-0.0142,-0.927,-0.0186,0.59,0.626,-0.242,-0.502,-0.249,-0.42,0.0263,0.237
CAAACTAGGTCAAAGGTCGAAGTCGAGCCAACCA,7.06,5.62,1.41,4.93,0.909,7.28,13.9,11.2,14.3,13.6,8.87,9.27,5.32,3.95,3.95,5.77,0.27,8.46,0.524,4.71
TAGCCTAGGTCATTCAGTGGCCAGTATAGAAAGC,4.21,3.55,0.592,2.39,0.554,3.44,1.95,2.24,0.522,1.51,1.37,2.7,0.204,-0.521,1.28,1.66,-0.355,2.22,-0.566,3.65
CAAACTAGGTCACCGGAAGGTGAAAGTCCGCATG,4.95,3.97,0.466,3.14,0.0268,5.42,9.29,7.34,5.78,7.31,8.74,8.89,2.99,0.925,4.64,2.98,0.142,4.74,0.555,4.54
CGTCCACGGTCAAAGGTCAGTGAAGAGATGACGG,5.45,4.83,1.87,3.7,-0.0177,5.49,7.71,7.46,5.82,7.93,1.1,3.94,-0.461,-0.195,6.23,4.9,0.288,7.25,2.09,5.01
TCGAGTAGGTTACCAATGGGCCATTCAGCTTTCT,0.506,1.7,-0.585,0.464,-1.18,1.09,0.383,1.13,0.927,1.04,3.13,2.59,-1.01,-0.848,-0.318,0.108,-0.851,0.175,-0.737,0.862
ATACCAAGGTGAACGTGAGGTCGTTGATACTAAC,3.12,3.08,1.29,2.47,-0.133,2.87,2.13,1.87,0.56,1.48,2.44,3.17,1.14,0.95,1.83,4.23,1.48,3.21,0.99,2.43
ACTATTAGTTCAGACGAGGGCAACCGATAGGTTG,1.07,1.31,0.305,0.453,0.271,0.817,0.621,0.191,-0.0108,0.00845,0.264,0.891,0.625,0.802,0.783,3.92,2.04,0.878,0.72,2.1
CCTTACGGGTCGAGGTTATAGCACGGGTGGTACG,1.26,1.27,-0.211,0.916,-0.417,2.42,0.822,1.01,-0.146,0.242,-0.517,0.508,-0.109,-1.51,1.53,1.11,0.209,1.61,-0.219,1.97
CGTCCAAGGTCTGCAGGTCAGTGAAAGCGACGTG,0.149,0.12,-0.428,0.0193,-1.21,0.759,-0.32,0.0368,-0.45,-0.257,0.404,0.652,-0.578,-0.887,0.2,0.243,-0.548,0.466,-0.728,2.16
CGTCCAAGATCAGCAGGTCAGTGAAAGCGACGTG,0.239,0.32,0.0834,0.195,-0.306,0.671,0.0765,0.227,-0.568,-0.405,0.000191,-0.104,-0.863,-0.238,0.712,0.136,-0.221,0.583,-0.407,1.97
CGTCCAAGGTCACTGCTAGGTCAGTGAAAGCATT,6.69,5.11,1.49,4.28,0.283,5.14,4.7,5.1,1.92,3.94,3.59,4.59,-0.128,0.266,3.91,4.72,1.09,5.65,0.316,5.42
CAAACTAGGTCACCGGATGGTCAAAGTCCGCATG,4.23,3.25,0.505,2.57,0.435,5.4,8.96,7.39,5.71,7.25,8.46,8.82,4.83,2.57,3.76,2.49,0.137,3.77,1.02,4.29
GGAAGGAGGGCAAAGTTGATAGCATCTGTCGACG,1.43,1.38,0.21,1.88,1.01,4.14,7.61,7.29,7.65,8.18,4.12,4.58,0.789,0.418,1.64,1.3,1.62,1.57,1.19,2.31
CGTCAAAGTTCAAGGTAACGTAACAGAAAGCAGC,6.65,5.73,2.59,3.46,1.01,4.81,4.45,5.18,2.02,3.97,0.893,2.47,1.4,0.701,2.19,4.2,2.44,3.28,1.04,5.17
CTACCAAGGTGAACCAGGTCGTTGATTACTATTC,0.862,1.52,-0.0698,1.8,-0.718,2.61,1.19,1.54,0.0677,0.58,2.39,3.12,-0.252,0.258,1.51,1.93,0.659,2.14,-0.266,1.92
CCTTACGGGTCACTACAGGTTATAGCATCGGAGT,4.92,8,2.22,6.14,0.211,4.69,3.41,3.84,1.46,2.62,2.72,3.21,0.858,0.751,1.99,4.52,0.327,4.47,1.02,3.91
TCGAGTAGGTTAGGGGCATGCAGAATGGCGTCGA,0.354,0.125,-0.474,0.49,-0.161,1.29,0.641,1.68,0.979,1.27,1.92,1.32,-0.639,-1.3,0.568,0.108,-0.44,0.383,-0.355,1.2
